40 molecules from PubChem BioAssay (Tox21) can be followed below.

Activity calls are given as the source filed them. Where a call stands in place of a potency, no number is given. The call rests on the fitted dose curve.

This assay can be described thus: G protein-coupled receptor (GPCR) small molecule agonists, calcium flux assay: HEK293 wild type cell line counter screen (AID 1920065). The settings on record: HEK293 WT calcium flux, fluorescence, agonist mode; series mostly up to 57.6 µM. The text has this:
U.S. Tox21 Program National Center for Advancing Translational Sciences [NCATS] Division of Preclinical Innovation [DPI] U.S. Environmental Protection Agency [EPA] National Institutes of Environmental Health Sciences [NIEHS] National Toxicology Program [NTP] U.S. Food and Drug Administration [FDA] Assay overview: The increased intracellular calcium release that occurred upon G protein-coupled receptor (GPCR) activation led to the frequent use of calcium flux assays to detect GPCR activation. For the purpose of studying and screening compounds that may activate GPCR, receptor-overexpressing models were typically generated using Hek293 wild-type (WT) cells. In order to eliminate the compounds that may have induced calcium release for non-specific activation, a counter-assay utilizing calcium flux on Hek293 WT cells was performed. The data were formulated in order to serve as a control for any calcium flux detection utilizing Hek293 cells with either GPCR overexpression or gene modification. The procurement of Hek293 WT cells from ATCC. Fluorescence intensity can be utilized to determine the activation of the compound in a calcium flux assay. As a counter control, this cell line was utilized to screen the Tox21 10K compound library.
Assay Protocol Summary: Hek293 cells were dispensed at 1500cells/4uL/well in 1536-well black wall/clear bottom plates using a multidrop dispenser. After the assay plates were incubated at a 37 C/5% CO2 incubator for 18 hours, 4 uL of Calcium Dye Solution was added to each well. The plates were incubated at 37 C for 1 hour. For agonist mode, 23 nL of compounds dissolved in DMSO, positive control (ATP) or DMSO only was transferred to the assay plate by a pin tool station. The fluorescence intensity in the plates was measured using FDSS 7000EX kinetic plate reader with a filter set of Ex/Em=480/540 for 3 min at 1 sec intervals. Each test compound was measured at 15 concentrations and in triplicates.
Background: Calcium assays in cells follow changes in intracellular calcium, usually with a dye or a luminescent sensor.
Turning to `N=C(N)c1ccccc1`, the Potency entry was “inactive”.
The entry for `COc1ccc2cccc(CCNC(C)=O)c2c1` is “inactive”.
The entry for `Clc1ccccc1C(c1ccccc1)(c1ccccc1)n1ccnc1` is “inactive”; for `O=C(O)CONC(=O)c1ccccc1` it is “inactive”.
For `CCOC(=O)C(C)Oc1ccc(Oc2cnc3cc(Cl)ccc3n2)cc1` (stereo not given), the Potency result was “inactive”.
To `O=C(OCCOCCO)c1ccccc1Nc1cccc(C(F)(F)F)c1` belongs “inactive”; to `O=c1[nH]cnc2c1ncn2[C@@H]1O[C@H](CO)[C@@H](O)[C@H]1O`, “inactive”; to `CCOC(=O)c1ccc(OCCN2C[C@H](O)[C@@H](O)[C@H](O)[C@H]2CO)cc1`, “inactive”.
The entry for `O=Cc1ccc(Cl)cc1` is “inactive”; for `C[C@]12CCC(=O)C=C1CC[C@@H]1[C@@H]2[C@@H](O)C[C@@]2(C)[C@H]1CC[C@]2(O)C(=O)CO` it is “inactive”.
The entry for `CC(=O)c1ccc(O)c(C(N)=O)c1` is “inactive”; for `Cc1ccccc1C(=O)N1CC/C(=N\OS(=O)(=O)O)c2ccc(Cl)cc21` it is “inactive”; for `O=C1NC(=O)[C@@]2(CCOc3ccc(F)cc32)N1` it is “inactive”.
Take `CCc1ccccc1O`: the Potency entry is “inactive”.
The entry for `CC(C)CC(=O)OCc1ccccc1` is “inactive”.
The entry for `CC(=O)N(O)CCCCCNC(=O)CCC(=O)N(O)CCCCCNC(=O)CCC(=O)N(O)CCCCCN` is “inactive”; for `Cc1ccc(C(=O)Nc2ccc(S(=O)(=O)O)c3cc(S(=O)(=O)O)cc(S(=O)(=O)O)c23)cc1NC(=O)c1cccc(NC(=O)Nc2cccc(C(=O)Nc3cc(C(=O)Nc4ccc(S(=O)(=O)O)c5cc(S(=O)(=O)O)cc(S(=O)(=O)O)c45)ccc3C)c2)c1` it is “inactive”; for `Cc1ccccc1C(N)=O` it is “inactive”.
To `O=C(Oc1ccccc1)c1ccc(O)cc1` belongs “inactive”.
In the case of `OC1CCCCCCCCCCC1`, the Potency entry is “inactive”.
Turning to `CC1(C)O[C@H]2CC(=O)OC[C@]23[C@H]2CC[C@@]4(C)[C@H](c5ccoc5)OC(=O)[C@H]5O[C@]54[C@]2(C)C(=O)C[C@@H]13`, the Potency entry is “inactive”.
The entry for `Nc1ccccc1S(=O)(=O)O` is “inactive”; for `c1ccc(SCCSc2ccccc2)cc1` it is “inactive”.
To `[K+]` belongs “inactive”; to `OCC(CO)N[C@H]1C[C@](O)(CO)[C@@H](O)[C@H](O)[C@H]1O`, “inactive”.
To `c1ccc2c(c1)CCC2` belongs “inactive”; to `OC[C@H]1O[C@@H](O[C@H]2[C@H](O)[C@@H](O)[C@H](O)O[C@@H]2CO)[C@H](O)[C@@H](O)[C@H]1O`, “inactive”.
On to `O=C1OC(=O)c2c(Cl)c(Cl)c(Cl)c(Cl)c21`, for which the Potency result is “inactive”.
As for `CC(=N\O)/C(C)=N/O`, the Potency result is “inactive”.
For `CC(CO)CO`, the Potency entry was “inactive”.
Take `CC(C)(CCl)c1ccccc1`: the Potency result was “inactive”.
The entry for `CCOc1ccccc1OCC` is “inactive”; for `CCCCOCCCC` it is “inactive”.
The entry for `C[Si](C)O[Si](C)(C)O[Si](C)(C)O[Si](C)C` is “inactive”; for `CCOC(=O)CN1CCCC1=O` it is “inactive”; for `CCC1COC(=O)O1` (stereo not given) it is “inactive”.
Regarding `COC(=O)c1cc(Cl)c(NC(C)=O)cc1OC`, the Potency result is “inactive”.
Regarding `CC(=O)c1ccc2c(c1)CCCC2`, the Potency result is “inactive”.
To `CCC(C)(C)C` belongs “inactive”; to `C1CSCCS1`, “inactive”.
